For 27 compounds, Potency and activation results are on record in PubChem BioAssay (Tox21).

Several values for one entry are separate records, joined by “and”; a condition that tells them apart may be missing. Equal entries are not always repeated. Inconclusive results are not listed. Activity calls are given as the source filed them. Unless noted, calls follow the shape of the dose curve; as a rule, active = well fitted curve in the direction sought with a large enough effect in the repeat runs; inconclusive = weak or mixed curves; inactive = no such curve, though single readings can be large; an effect the other way counts as inactive or inconclusive.

Test [1] in a line: qHTS assay to identify small molecule antagonists of the thyroid receptor (TR) signaling pathway (AID 743065). Also: nearly all actives have a fitted effect of over 55% in size. Also: potency is read from the fitted curve at half-maximal effect. In a few lines: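 GH3.TRE-Luc rat pituitary cells carrying two TR response elements driving luciferase were plated for 4 h, given compound plus 1 nM T3 (final), and incubated 23.5 h at 37 C. ONE-Glo luminescence measured reporter inhibition; CellTiter-Fluor fluorescence tracked cytotoxicity.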

Test [2] relates to thyroid hormone receptor (rat, GH3 cells). Briefly: qHTS assay to identify small molecule agonists of the thyroid receptor (TR) signaling pathway (AID 743066; calls by dose curve; also: potency is read from the fitted curve at half-maximal effect). In general terms: Quantitative high-throughput screening tests each substance at several concentrations.
A further test concerns the target Aromatase (Homo sapiens) (UniProt P11511). Nature of the test: qHTS assay to identify aromatase inhibitors (AID 743083). Also: nearly all actives have a fitted effect of over 55% in size. Also: potency is read from the fitted curve at half-maximal effect.
Test [3] concerns the target Estrogen receptor (Homo sapiens) (UniProt P03372). Nature of the test: qHTS assay to identify small molecule antagonists of the estrogen receptor alpha (ER-alpha) signaling pathway (AID 743069; active = well fitted curve in the direction sought with a large enough effect in the signal ratio in the repeat runs, not every such curve was filed as active; the % refers to the signal ratio). In a few lines:
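A 17beta-estradiol challenge was applied right after compound transfer to ER-alpha-UAS-bla HEK293 cells previously kept in charcoal-stripped serum. Plates stood 18 hr at 37C and 5% CO2; fluorescence was read following 2 hr FRET substrate loading at room temperature.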

For test [4] the target is unchanged. Briefly: qHTS assay to identify small molecule agonists of the estrogen receptor alpha (ER-alpha) signaling pathway (AID 743075; calls by dose curve;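 also: HEK293 GripTite cells with ER-alpha and UAS-driven beta-lactamase reporter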).
Test [5] shares this target. Briefly: qHTS assay to identify small molecule agonists of the estrogen receptor alpha (ER-alpha) signaling pathway using the BG1 cell line (AID 743079). Also: nearly all actives have a fitted effect of over 20% in size. Also: potency is read from the fitted curve at half-maximal effect. The following applies: BG1Luc4E2 cells, ERE-luciferase agonist, 22 h; activation: at 70.3 µM (top of the series).
Test [6] can be described thus: qHTS assay to identify small molecule antagonists of the estrogen receptor alpha (ER-alpha) signaling pathway using the BG1 cell line (AID 743080; calls by dose curve;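 also: BG1 cells stimulated with 17beta-estradiol alongside compound; nearly all actives have a fitted effect of over 25% in size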; also: potency is read from the fitted curve at half-maximal effect). The settings on record: BG1Luc4E2 ERE-luciferase antagonist mode, luminescence; activity change, negative = inhibition: at 70.3 µM (top of the series). In a few lines:
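Luminescence from a 4×ERE-luciferase reporter in BG1-Luc-4E2 cells served as read-out. Cells, pre-cultured 5 days in stripped-serum phenol-red-free medium, were exposed to compound with 17beta-estradiol co-stimulation for 21.5 h at 37 C.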

Test [7] is described as follows: qHTS assay to identify small molecule antagonists of the estrogen receptor alpha (ER-alpha) signaling pathway using the BG1 cell line - cell viability counter screen (AID 743081).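 Also: compound given together with 17beta-estradiol as the ER stimulus; nearly all actives have a fitted effect of over 45% in size.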
Test [8] can be described thus: qHTS assay to identify small molecule antagonists of the estrogen receptor alpha (ER-alpha) signaling pathway - cell viability counter screen (AID 743074; calls by dose curve;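 also: HEK293 cells carrying ER-alpha-UAS-bla reporter stimulated with 17beta-estradiol; nearly all actives have a fitted effect of over 45% in size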; also: potency is read from the fitted curve at half-maximal effect).
% is scaled to controls: 0 for no effect and ±100 for the full control effect.

Chain of Estrogen receptor (Homo sapiens) (P03372 whole entry, looked up): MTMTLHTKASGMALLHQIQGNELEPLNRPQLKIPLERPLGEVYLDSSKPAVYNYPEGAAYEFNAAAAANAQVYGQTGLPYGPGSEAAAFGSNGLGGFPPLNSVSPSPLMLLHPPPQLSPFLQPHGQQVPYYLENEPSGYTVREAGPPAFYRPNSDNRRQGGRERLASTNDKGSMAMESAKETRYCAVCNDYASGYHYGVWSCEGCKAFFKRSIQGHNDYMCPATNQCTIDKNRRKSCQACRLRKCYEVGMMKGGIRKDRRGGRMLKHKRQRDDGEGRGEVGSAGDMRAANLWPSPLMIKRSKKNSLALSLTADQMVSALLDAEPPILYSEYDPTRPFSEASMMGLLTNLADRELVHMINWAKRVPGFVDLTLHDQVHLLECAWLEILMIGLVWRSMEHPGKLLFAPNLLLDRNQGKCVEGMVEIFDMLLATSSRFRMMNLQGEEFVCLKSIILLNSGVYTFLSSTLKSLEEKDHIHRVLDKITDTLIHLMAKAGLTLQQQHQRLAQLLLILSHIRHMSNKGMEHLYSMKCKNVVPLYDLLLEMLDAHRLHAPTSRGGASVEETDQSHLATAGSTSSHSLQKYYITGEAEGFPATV
Chain of Aromatase (Homo sapiens) (P11511 whole entry, looked up): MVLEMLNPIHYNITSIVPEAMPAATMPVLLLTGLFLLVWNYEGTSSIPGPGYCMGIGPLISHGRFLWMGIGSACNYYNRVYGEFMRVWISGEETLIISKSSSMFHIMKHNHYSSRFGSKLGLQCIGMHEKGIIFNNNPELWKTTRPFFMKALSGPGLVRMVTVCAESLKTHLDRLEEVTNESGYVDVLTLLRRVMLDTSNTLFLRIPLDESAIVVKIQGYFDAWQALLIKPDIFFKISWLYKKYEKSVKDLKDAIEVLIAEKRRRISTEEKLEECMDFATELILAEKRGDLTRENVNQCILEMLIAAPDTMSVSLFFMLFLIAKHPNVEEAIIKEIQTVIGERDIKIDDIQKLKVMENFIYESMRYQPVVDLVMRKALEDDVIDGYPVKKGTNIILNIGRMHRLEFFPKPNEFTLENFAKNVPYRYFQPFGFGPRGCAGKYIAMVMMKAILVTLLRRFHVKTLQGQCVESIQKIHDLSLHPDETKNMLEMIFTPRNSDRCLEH

Consider `O=C(Oc1ccccc1)c1cccc(C(=O)Oc2ccccc2)c1`, for which the Potency result (in test [1]; in test [2]; with Aromatase (Homo sapiens)) was “inactive” each time.
In the case of `CC(C)c1ccc(O)c(C(C)C)c1`, the Potency result in [2], in test [3], in test [4], in test [5] and in test [7] was “inactive” each time. Besides, the Potency in test [6] was 54.5 µM (active).
For `CCN(CC)CCSC(=O)C(c1ccccc1)c1ccccc1`, in [1], the Potency is 26.6 µM (active). Also, the Potency result (in [2]; in test [8]; in test [4]; in test [5]; in test [7]; with Aromatase (Homo sapiens)) was “inactive” in each case.
Take `CCCCNc1c(C(=O)OCC)c(C)nc2c1cnn2CC`: the Potency entry in test [2], in [3], in test [8], in [4], in test [5] and in test [6] was “inactive” throughout. The Potency entry (in [7]; with Aromatase (Homo sapiens)) was “inactive” in each case.
Regarding `CSc1c(Cl)c(Cl)c(Cl)c(Cl)c1Cl`, the Potency entry (in test [7]; in the test with Aromatase (Homo sapiens)) was “inactive” in each case.
As for `O=C1OC(OC(=O)c2cccnc2Nc2cccc(C(F)(F)F)c2)c2ccccc21` (configuration not stated), in test [1], the Potency was 29.8 µM (active). Also, the Potency entry (in [2]; in test [8]; in test [7]; with Aromatase (Homo sapiens)) was “inactive” throughout.
Regarding `CC(C)c1cccc(C(C)C)c1N1C(=O)c2ccc(O)cc2C1=O`, the results for the Potency (in [1]; with Aromatase (Homo sapiens)) were 4.86 µM (active) and 54.5 µM (active), respectively.
With `C[n+]1c2cc(N)ccc2cc2ccc(N)cc21` (tested in a mixture with another compound), the Potency in test [1] was 6.68 µM (active); in the test with Aromatase (Homo sapiens) it was 18.8 µM (active). For the same compound, the Potency result in test [8] is “inactive”.
Regarding `C[C@]12CC[C@H]3C(=CCc4cc(O)ccc43)[C@@H]1CCC2=O`, the Potency in [2] was 1.54 µM (active). For the same compound, the Potency result (in test [8]; in [7]; with Aromatase (Homo sapiens)) was “inactive” each time. In addition, the activation in test [5] is 38% (active).
Turning to `CC(O)C#CC(C)O` (configuration not stated), the Potency in [1] is 60.5 µM (active). In addition, the Potency result in test [2], in test [8], in [4], in test [5] and in test [7] was “inactive” in each case.
As to `C1CC(COCC2CO2)CCC1COCC1CO1` (configuration not stated), the Potency in test [1] is 61.1 µM (active). Moreover, the Potency entry in test [2], in [8], in test [4], in [5], in test [6] and in [7] was “inactive” in each case.
With `CCCCCCCCCCCC(=O)N(CC)CC`, the Potency entry (in test [1]; in test [2]; in test [8]; in [7]; with Aromatase (Homo sapiens)) was “inactive” each time.
With `Clc1ccc(C(c2ccccc2Cl)C(Cl)Cl)cc1` (configuration not stated), the Potency result (in test [2]; in test [8]; in [7]; with Aromatase (Homo sapiens)) was “inactive” each time.
Regarding `CN(Cc1cc(Br)cc(Br)c1N)C1CCCCC1`, the Potency entry (in test [2]; in [8]; in test [4]; in test [6]; in test [7]; with Aromatase (Homo sapiens)) was “inactive” in each case.
`CCCCC(CC)COC(=O)c1ccc(O)cc1` (configuration not stated): the Potency result in test [2] and in test [7] was “inactive” each time. For the same compound, the Potency in test [8] is 54.7 µM (active); with Aromatase (Homo sapiens), 15.3 µM (active) and 19.3 µM (active).
Turning to `CCCCCCC(C)OC(=O)COc1nc(F)c(Cl)c(N)c1Cl` (configuration not stated), the Potency result in [2], in test [8] and in [7] was “inactive” in each case.
For `C[C@H]1O[C@@H](O[C@H]2[C@@H](O)C[C@H](O[C@H]3[C@@H](O)C[C@H](O[C@H]4CC[C@@]5(C)[C@H](CC[C@@H]6[C@@H]5C[C@@H](O)[C@]5(C)[C@@H](C7=CC(=O)OC7)CC[C@]65O)C4)O[C@@H]3C)O[C@@H]2C)C[C@H](O)[C@@H]1O`, the Potency in test [8] was 0.0195 µM (active). The Potency entry (in test [7]; with Aromatase (Homo sapiens)) was “inactive” throughout.
As to `NC(=O)c1nc(-c2cccc(-c3cc(F)ccc3OCC(F)(F)C(F)(F)F)c2)n[nH]1`, the Potency result in test [4] and in test [7] was “inactive” throughout. The figures for the Potency (in test [6]; in the test with Aromatase (Homo sapiens)) were 68.6 µM (active) and 30.6 µM (active), respectively.
`Clc1ccccc1CN1CCc2sccc2C1`: the Potency entry (in test [2]; in test [8]; in test [7]; with Aromatase (Homo sapiens)) was “inactive” throughout.
Take `c1cc2c3c(c1)ccc1cccc(c13)C2`: the Potency result (in [1]; in [2]; in [8]; in [7]; with Aromatase (Homo sapiens)) was “inactive” in each case.
Take `CCCCCCCC/C=C\CCCCCCCC(=O)OCCOC(=O)CCCCCCC/C=C\CCCCCCCC`: the Potency entry in [1], in test [2], in [8], in [4], in test [6] and in test [7] was “inactive” each time. In the test with Aromatase (Homo sapiens), the Potency entry was “inactive”. Also, in test [5], the Potency is 71.2 µM (active).
Consider `CNC(=S)NN`, for which the Potency (in [1]; with Aromatase (Homo sapiens)) was 61.1 µM (active) each time. In addition, the Potency entry in test [2], in [8], in test [4] and in test [7] was “inactive” in each case.
Consider `C=CC(=C)CCC=C(C)C`, for which the Potency entry (in test [1]; in test [2]; in test [8]; in [7]; in the test with Aromatase (Homo sapiens)) was “inactive” in each case.
Consider `CCCCCCCCCC(=O)N(C)C`, for which the Potency entry in [1], in [2], in [8] and in test [7] was “inactive” in each case.
Turning to `Clc1ccc(C(Cn2ccnc2)OCc2c(Cl)cccc2Cl)c(Cl)c1` (configuration not stated), the Potency in test [1] is 11.4 µM (active); in the test with Aromatase (Homo sapiens), 10.1 µM (active). For the same compound, the Potency result in [8], in test [5], in test [6] and in [7] was “inactive” throughout.
With `C=CC(=O)OCCC#N`, the Potency in test [1] is 54.8 µM (active). In addition, the Potency entry in [2], in test [8] and in test [7] was “inactive” each time.
For `CCCCN(CCCC)CCC(O)c1cc2c(Cl)cc(Cl)cc2c2cc(C(F)(F)F)ccc12` (configuration not stated), the Potency entry in [3], in test [8], in test [4], in test [5], in test [6] and in test [7] was “inactive” each time. Further, the Potency result with Aromatase (Homo sapiens) is “inactive”.
